PubChem BioAssay (Tox21)
Results filed as inconclusive are left out. Activity calls are given as the source filed them. Calls follow the shape of the dose curve; as a rule, active = well fitted curve in the direction sought with a large enough effect in the repeat runs; inconclusive = weak or mixed curves; inactive = no such curve, though single readings can be large; an effect the other way counts as inactive or inconclusive.

Legend:
[1] = qHTS RealTime-Glo MT Cell Viability Assay in HepG2 cells - 40 hour (AID 1224870); also: nearly all actives have a fitted effect of over 50% in size
How it was run: (§1)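 HepG2 cells (600/well) mixed with RealTime-Glo MT reagent, settled 5 h at 37 C/5% CO2 before compound addition. Nonlytic NanoLuc luminescence from viable-cell prosubstrate reduction read repeatedly during 40 h treatment at 37 C.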

[2] = qHTS RealTime-Glo MT Cell Viability Assay in HEK293 cells - 16 hour (AID 1224872); also: top concentration of the series differs between compounds; nearly all actives have a fitted effect of over 50% in size
How it was run: (§2)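 HEK293 cells were seeded at 600 cells/well together with NanoLuc luciferase and cell-permeant prosubstrate, preincubated 5 h at 37 C/5% CO2, then given compound in DMSO by pintool. Luminescence from viable-cell prosubstrate reduction was read repeatedly over 40 h.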

[3] = qHTS RealTime-Glo MT Cell Viability Assay in HepG2 cells - 8 hour (AID 1224873); also: nearly all actives have a fitted effect of over 55% in size
How it was run: as §1

[4] = qHTS RealTime-Glo MT Cell Viability Assay in HEK293 cells - 40 hour (AID 1224874); conditions: RealTime-Glo luminescence; max response: hits give low values; also: nearly all actives have a fitted effect of over 50% in size
How it was run: (§3)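 Nonlytic bioluminescent viability monitoring. HEK293 at 600 cells/well with reagent; 5 h settle; compound transfer by pintool; plates held at 37 C and read at set time points.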

[5] = A CellTox Green Cytotoxicity Assay to monitor cytotoxicity in HepG2 cells - 16 hour (AID 1224876); also: nearly all actives have a fitted effect of over 45% in size
How it was run: (§4)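 Real-time, homogeneous cytotoxicity readout: dead-cell DNA staining by CellTox Green in HepG2 monolayers, fluorescence measured at timed intervals up to 40 h of continuous compound exposure.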

[6] = qHTS RealTime-Glo MT Cell Viability Assay in HepG2 cells - 32 hour (AID 1224877); also: nearly all actives have a fitted effect of over 55% in size
How it was run: (§5)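 HepG2 cells were seeded at 600 cells/well together with NanoLuc luciferase and a cell-permeant prosubstrate, preincubated 5 h at 37 C/5% CO2, then pin-dosed with compounds in DMSO. Nonlytic luminescence from viable cells was read at each time point.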

[7] = A CellTox Green Cytotoxicity Assay to monitor cytotoxicity in HepG2 cells - 24 hour (AID 1224878); also: nearly all actives have a fitted effect of over 45% in size
How it was run: as §4

[8] = A CellTox Green Cytotoxicity Assay to monitor cytotoxicity in HepG2 cells - 40 hour (AID 1224879); also: nearly all actives have a fitted effect of over 40% in size
How it was run: as §4

[9] = qHTS RealTime-Glo MT Cell Viability Assay in HEK293 cells - 0 hour (AID 1224880); also: top concentration of the series differs between compounds; nearly all actives have a fitted effect of over 45% in size
How it was run: as §3

[10] = A CellTox Green Cytotoxicity Assay to monitor cytotoxicity in HepG2 cells - 0 hour (AID 1224882); also: nearly all actives have a fitted effect of over 35% in size
How it was run: as §4

[11] = A CellTox Green Cytotoxicity Assay to monitor cytotoxicity in HepG2 cells - 32 hour (AID 1224883); also: nearly all actives have a fitted effect of over 50% in size
How it was run: as §4

[12] = A CellTox Green Cytotoxicity Assay to monitor cytotoxicity in HEK293 cells - 8 hour (AID 1224884); also: nearly all actives have a fitted effect of over 35% in size
How it was run: (§6)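 Cytotoxicity was tracked continuously in HEK293 cells by a DNA-binding dye excluded from viable cells. Compounds were transferred in DMSO 5 h after seeding; fluorescence was recorded at intervals up to 40 h.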

[13] = qHTS RealTime-Glo MT Cell Viability Assay in HepG2 cells - 16 hour (AID 1224885); also: nearly all actives have a fitted effect of over 50% in size
How it was run: as §5

[14] = qHTS RealTime-Glo MT Cell Viability Assay in HEK293 cells - 24 hour (AID 1224886)
How it was run: as §2

[15] = qHTS RealTime-Glo MT Cell Viability Assay in HEK293 cells - 8 hour (AID 1224887)
How it was run: as §3

[16] = qHTS RealTime-Glo MT Cell Viability Assay in HepG2 cells - 0 hour (AID 1224889); also: nearly all actives have a fitted effect of over 50% in size
How it was run: as §5

[17] = A CellTox Green Cytotoxicity Assay to monitor cytotoxicity in HEK293 cells - 16 hour (AID 1224888); also: nearly all actives have a fitted effect of over 35% in size
How it was run: as §6

[18] = A CellTox Green Cytotoxicity Assay to monitor cytotoxicity in HEK293 cells - 40 hour (AID 1224871); also: nearly all actives have a fitted effect of over 45% in size
How it was run: as §6

[19] = A CellTox Green Cytotoxicity Assay to monitor cytotoxicity in HEK293 cells - 24 hour (AID 1224875)
How it was run: as §6

[20] = A CellTox Green Cytotoxicity Assay to monitor cytotoxicity in HEK293 cells - 32 hour (AID 1224881); also: nearly all actives have a fitted effect of over 40% in size
How it was run: as §6
% is scaled to controls: 0 for no effect and ±100 for the full control effect.

C=CCc1cc(OC)c2c(c1)OCO2
inactive: Potency [1] | Potency [2] | outcome [3] | max response [4] 8.43% | Potency [5] | Potency [6] | Potency [7] | Potency [8] | outcome [9] | outcome [10] | Potency [11] | Potency [12] | Potency [13] | Potency [14] | Potency [15] | outcome [16]

CCOC(=O)NC(C)(C)Cc1ccc(Cl)cc1
inactive: Potency [1] | Potency [2] | outcome [3] | max response [4] 0.66% | Potency [5] | Potency [7] | Potency [8] | outcome [9] | outcome [10] | Potency [11] | Potency [12] | Potency [13] | Potency [14] | Potency [15] | Potency [17] | outcome [16]

c1ccc2c(c1)CCNC2
inactive: Potency [1] | Potency [18] | outcome [3] | Potency [19] | Potency [5] | Potency [7] | Potency [8] | outcome [9] | Potency [20] | outcome [10] | Potency [11] | Potency [12] | Potency [13] | Potency [15] | Potency [17] | outcome [16]

Cc1ccc(S(=O)(=O)N[C@@H](CCCCN)C(=O)CCl)cc1
inactive: Potency [1] | Potency [18] | Potency [2] | max response [4] 2.57% | Potency [19] | Potency [5] | Potency [8] | outcome [9] | outcome [10] | Potency [11] | Potency [12] | Potency [13] | Potency [14] | Potency [15] | Potency [17] | outcome [16]

CON(C)C(=O)Nc1ccc(Br)c(Cl)c1
inactive: Potency [1] | Potency [18] | outcome [3] | Potency [19] | Potency [5] | Potency [6] | Potency [7] | Potency [8] | outcome [9] | Potency [11] | Potency [12] | Potency [13] | Potency [15] | Potency [17] | outcome [16]

CCN[C@H](C)Cc1cccc(C(F)(F)F)c1
inactive: Potency [1] | Potency [2] | outcome [3] | max response [4] -6.31% | Potency [19] | Potency [5] | Potency [8] | outcome [9] | Potency [20] | outcome [10] | Potency [11] | Potency [13] | Potency [15] | Potency [17] | outcome [16]

ClC(Cl)(Cl)Cl
inactive: Potency [1] | Potency [18] | Potency [2] | max response [4] 2.56% | Potency [19] | Potency [5] | Potency [6] | Potency [7] | Potency [8] | outcome [9] | outcome [10] | Potency [11] | Potency [12] | Potency [13] | Potency [14] | Potency [15] | Potency [17] | outcome [16]

CCOc1cc(OP(=S)(OC)OC)nc(CC)n1
inactive: Potency [1] | Potency [18] | Potency [2] | max response [4] 6.75% | Potency [19] | Potency [5] | Potency [6] | Potency [8] | outcome [9] | Potency [20] | outcome [10] | Potency [11] | Potency [12] | Potency [13] | Potency [14] | Potency [15] | Potency [17] | outcome [16]

CCNP(=S)(OC)O/C(C)=C/C(=O)OC(C)C (stereo not given)
inactive: Potency [18] | Potency [2] | outcome [3] | max response [4] -13.5% | Potency [19] | Potency [5] | Potency [6] | Potency [7] | Potency [8] | outcome [9] | Potency [20] | outcome [10] | Potency [11] | Potency [12] | Potency [13] | Potency [14] | Potency [15] | Potency [17] | outcome [16]

CCC(C)(C#N)N=NC(C)(C#N)CC (stereo not given)
inactive: Potency [18] | Potency [2] | outcome [3] | max response [4] 2.46% | Potency [19] | Potency [5] | Potency [6] | Potency [7] | Potency [8] | outcome [9] | Potency [20] | outcome [10] | Potency [11] | Potency [12] | Potency [13] | Potency [14] | Potency [15] | Potency [17] | outcome [16]

CCC(=O)c1ccc(Cl)cc1
inactive: Potency [1] | Potency [18] | Potency [19] | Potency [5] | Potency [6] | Potency [7] | Potency [8] | Potency [20] | outcome [10] | Potency [11] | Potency [12] | Potency [14] | Potency [17] | outcome [16]

O=C(Cl)C(Cl)(Cl)Cl
inactive: Potency [18] | Potency [2] | outcome [3] | max response [4] 1.29% | Potency [19] | Potency [5] | Potency [6] | Potency [7] | Potency [8] | outcome [9] | Potency [20] | outcome [10] | Potency [11] | Potency [12] | Potency [13] | Potency [14] | Potency [15] | Potency [17] | outcome [16]

CCOP(=S)(OCC)Oc1ccc(Cl)cc1Cl
inactive: Potency [18] | Potency [2] | outcome [3] | max response [4] 2.64% | Potency [19] | Potency [5] | Potency [6] | Potency [7] | Potency [8] | outcome [9] | Potency [20] | Potency [12] | Potency [13] | Potency [14] | Potency [15] | Potency [17] | outcome [16]

CN(C)C1CCCCC1
inactive: Potency [18] | outcome [3] | Potency [19] | Potency [5] | Potency [7] | Potency [8] | outcome [9] | Potency [20] | Potency [11] | Potency [12] | Potency [15] | Potency [17] | outcome [16]

O=C(Cl)C(Cl)Cl
inactive: Potency [18] | Potency [2] | outcome [3] | max response [4] 1.34% | Potency [19] | Potency [5] | Potency [6] | Potency [7] | Potency [8] | outcome [9] | Potency [20] | outcome [10] | Potency [11] | Potency [12] | Potency [13] | Potency [14] | Potency [15] | Potency [17] | outcome [16]
